Several values for one entry are separate records, joined by “and”; a condition that tells them apart may be missing. Equal entries are not always repeated. Results filed as inconclusive are left out. A call without a number means that no potency is given here. Some structures have more than one record in an assay (separate samples or runs), and their calls can disagree. Activity calls are given as the source filed them. Unless noted, calls follow the shape of the dose curve; as a rule, active = well fitted curve in the direction sought with a large enough effect in the repeat runs; inconclusive = weak or mixed curves; inactive = no such curve, though single readings can be large; an effect the other way counts as inactive or inconclusive.
Assays:
[1] = qHTS assay to identify small molecule antagonists of the constitutive androstane receptor (CAR) signaling pathway - cell viability counter screen (AID 1224837); also: nearly all actives have a fitted effect of over 45% in size
In short: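 Read-out: CellTiter-Fluor fluorescence after 23 hr at 37 C/5% CO2. Cells: HepG2 double-stable for hCAR and CYP2B6-2.2kb. Compounds tested at 15 concentrations in the presence of CITCO, final concentration 50 nM.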

[2] = biological target: Nuclear receptor subfamily 1 group I member 3 (Homo sapiens) (UniProt Q14994); assay: qHTS assay to identify small molecule antagonists of the constitutive androstane receptor (CAR) signaling pathway (AID 1224838);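 also: HepG2 cells stably expressing hCAR with CYP2B6 luciferase reporter stimulated by CITCO; nearly all actives have a fitted effect of over 40% in size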; also: potency is read from the fitted curve at half-maximal effect
In short: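 Read-out: ONE-Glo luciferase luminescence after 30 min at room temperature. HepG2-CYP2B6-hCAR double-stable cells, compounds in 15-point titration plus 50 nM CITCO final, 24 h at 37 C/5% CO2.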

[3] = biological target: Nuclear receptor subfamily 1 group I member 3 (Homo sapiens) (UniProt Q14994); assay: qHTS assay to identify small molecule agonists of the constitutive androstane receptor (CAR) signaling pathway (AID 1224839);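 also: HepG2 cells stably carrying human CAR and a CYP2B6 luciferase reporter; nearly all actives have a fitted effect of over 15% in size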
In short: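 Luminescence read-out (ONE-Glo, 30 min, room temperature) from double-stable HepG2-CYP2B6-hCAR cells exposed 24 h to 15-point compound series in presence of 0.75 uM PK11195 final.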

[4] = qHTS assay to identify small molecule antagonists of the estrogen related receptor signaling pathway with the pleiotropic PPARgamma coactivator (PGC) from Tox21 10K library - cell viability counter screen (AID 1224840; active = well fitted cell-killing curve with a large enough effect in the repeat runs, not every such curve was filed as active; also: nearly all actives have a fitted effect of over 40% in size)
In short: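 Fluorescence read-out of CellTiter-Fluor viability reagent, added after cells had been exposed to compound in DMSO for 17.5 h at 37 C; 30 min development at 37 C/5% CO2. Cells: PGC/ERR line, 2,000/well.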

[5] = biological target: Thyrotropin receptor (Homo sapiens) (UniProt P16473); assay: qHTS assay to identify small molecule agonists of the thyroid stimulating hormone receptor (TSHR) signaling pathway (AID 1224843; calls by dose curve; also: nearly all actives have a fitted effect of over 45% in size)
In short: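 Agonist-mode screen: TSHR HEK293 cells received test chemicals for half an hour at room temperature, then HTRF cAMP detection reagents for one hour prior to fluorescence measurement. Each chemical ran as a 15-concentration series, triplicated.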

[6] = qHTS assay to identify small molecule agonists of the hypoxia (HIF-1) signaling pathway - cell viability counter screen (AID 1224844; calls by dose curve; also: nearly all actives have a fitted effect of over 50% in size)
In short: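 CellTiter-Glo luminescence read-out, 30 min RT, taken in the same wells as the beta-lactamase HRE reporter assay; HRE-bla ME-180 cells, 0.5% dialyzed FBS, 17 hr compound treatment at 37C, 5% CO2.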

[7] = qHTS assay to identify small molecule agonists of H2AX (AID 1224845; active = well fitted activation curve with a large enough effect in the signal ratio in the repeat runs, not every such curve was filed as active; the % refers to the signal ratio)
In short: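 Wild-type CHO-K1 cells, plated overnight, exposed 3hr at 37C to 15 concentrations (0.76% DMSO final). Lysed, then HTRF anti-pH2AX (S139) cryptate and anti-H2AX-d2 antibodies, 24 hr room temperature; 665/620 nm emission read.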

[8] = qHTS assay to identify small molecule agonists of the hypoxia (HIF-1) signaling pathway (AID 1224846; active = well fitted activation curve with a large enough effect in the signal ratio in the repeat runs, not every such curve was filed as active; the % refers to the signal ratio)
In short: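 Beta-lactamase FRET read-out (CCF4-AM substrate) from ME-180 cells carrying an HRE-driven bla reporter, after 17 hrs compound exposure at 37C/5% CO2. Cells were seeded at 2,000 per well in 0.5% dialyzed FBS medium and preincubated 5 hrs.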

[9] = qHTS assay to identify small molecule agonists of H2AX - cell viability counter screen (AID 1224847; calls by dose curve; also: top concentration of the series differs between compounds; nearly all actives have a fitted effect of over 30% in size)
In short: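 CHO-K1 wt, 1000 cells/well, o/n 37C; cpds 15 conc, 3 h 37C, 0.76% DMSO; CellTiter-Glo, 30 min RT, luminescence.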

[10] = qHTS RealTime-Glo MT Cell Viability Assay in HEK293 cells - 32 hour (AID 1224868); also: top concentration of the series differs between compounds; nearly all actives have a fitted effect of over 50% in size
In short: (§1)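 Assay medium contained NanoLuc luciferase plus cell-permeant prosubstrate, added with HEK293 cells at 600 cells/well. After 5 h at 37 C/5% CO2 compounds were added; plates stayed at 37 C for 40 h with serial luminescence reads.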

[11] = A CellTox Green Cytotoxicity Assay to monitor cytotoxicity in HEK293 cells - 0 hour (AID 1224869); also: nearly all actives have a fitted effect of over 50% in size
In short: (§2)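 Read-out: fluorescence of a cell-impermeant cyanine dye staining DNA of dead cells, proportional to cytotoxicity. HEK293, 600 cells/well with reagent, compound (23 nL DMSO) added after 5 h; reads at 0, 8, 16, 24, 32, 40 h.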

[12] = qHTS RealTime-Glo MT Cell Viability Assay in HepG2 cells - 40 hour (AID 1224870); also: nearly all actives have a fitted effect of over 50% in size
In short: (§3)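 HepG2 cells (600/well) mixed with RealTime-Glo MT reagent, settled 5 h at 37 C/5% CO2 before compound addition. Nonlytic NanoLuc luminescence from viable-cell prosubstrate reduction read repeatedly during 40 h treatment at 37 C.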

[13] = A CellTox Green Cytotoxicity Assay to monitor cytotoxicity in HEK293 cells - 40 hour (AID 1224871); also: nearly all actives have a fitted effect of over 45% in size
In short: as §2

[14] = qHTS RealTime-Glo MT Cell Viability Assay in HEK293 cells - 16 hour (AID 1224872)
In short: as §1

[15] = A CellTox Green Cytotoxicity Assay to monitor cytotoxicity in HEK293 cells - 24 hour (AID 1224875); also: nearly all actives have a fitted effect of over 45% in size
In short: as §2

[16] = A CellTox Green Cytotoxicity Assay to monitor cytotoxicity in HepG2 cells - 16 hour (AID 1224876); also: nearly all actives have a fitted effect of over 45% in size
In short: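 HepG2, 600 cells/well premixed w/ CellTox Green; 5 h settle, 37 C/5% CO2; pintool cpd add (DMSO); 37 C, 40 h; fluorescence read at 0, 8, 16, 24, 32, 40 h.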

[17] = qHTS RealTime-Glo MT Cell Viability Assay in HepG2 cells - 24 hour (AID 1224867); also: nearly all actives have a fitted effect of over 50% in size
In short: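 qHTS, HepG2, 600 cells/well, RealTime-Glo (NanoLuc + prosubstrate) added with cells; 5 h preincubation; DMSO compound addition; 37 C; luminescence at 0/8/16/24/32/40 h.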

[18] = qHTS RealTime-Glo MT Cell Viability Assay in HepG2 cells - 8 hour (AID 1224873); also: nearly all actives have a fitted effect of over 55% in size
In short: as §3

[19] = qHTS assay to identify small molecule agonists of the estrogen related receptor (ERR) signaling pathway from Tox21 library (AID 1224849; calls by dose curve; also: nearly all actives have a fitted effect of over 15% in size); conditions: ERR reporter cell line, ONE-Glo luciferase, 18 h; at 92.4 µM (top of the series)
In short: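 Luminescence readout (ONE-Glo, 30 min RT) after 18 h compound exposure at 37 C of NTP-supplied ERR reporter cells; cells were plated 6 h before compound addition by pin tool.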

[20] = qHTS RealTime-Glo MT Cell Viability Assay in HEK293 cells - 40 hour (AID 1224874); conditions: RealTime-Glo luminescence; max response: stronger effect = lower value; also: nearly all actives have a fitted effect of over 50% in size
In short: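 Luminescence readout at each listed time point; HEK293, 600 cells/well, RealTime-Glo MT reagent added with cells; compounds pinned (23 nL in DMSO) after 5 h at 37 C; continuous culture at 37 C.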

Thyrotropin receptor (Homo sapiens), sequence (P16473 whole entry, looked up): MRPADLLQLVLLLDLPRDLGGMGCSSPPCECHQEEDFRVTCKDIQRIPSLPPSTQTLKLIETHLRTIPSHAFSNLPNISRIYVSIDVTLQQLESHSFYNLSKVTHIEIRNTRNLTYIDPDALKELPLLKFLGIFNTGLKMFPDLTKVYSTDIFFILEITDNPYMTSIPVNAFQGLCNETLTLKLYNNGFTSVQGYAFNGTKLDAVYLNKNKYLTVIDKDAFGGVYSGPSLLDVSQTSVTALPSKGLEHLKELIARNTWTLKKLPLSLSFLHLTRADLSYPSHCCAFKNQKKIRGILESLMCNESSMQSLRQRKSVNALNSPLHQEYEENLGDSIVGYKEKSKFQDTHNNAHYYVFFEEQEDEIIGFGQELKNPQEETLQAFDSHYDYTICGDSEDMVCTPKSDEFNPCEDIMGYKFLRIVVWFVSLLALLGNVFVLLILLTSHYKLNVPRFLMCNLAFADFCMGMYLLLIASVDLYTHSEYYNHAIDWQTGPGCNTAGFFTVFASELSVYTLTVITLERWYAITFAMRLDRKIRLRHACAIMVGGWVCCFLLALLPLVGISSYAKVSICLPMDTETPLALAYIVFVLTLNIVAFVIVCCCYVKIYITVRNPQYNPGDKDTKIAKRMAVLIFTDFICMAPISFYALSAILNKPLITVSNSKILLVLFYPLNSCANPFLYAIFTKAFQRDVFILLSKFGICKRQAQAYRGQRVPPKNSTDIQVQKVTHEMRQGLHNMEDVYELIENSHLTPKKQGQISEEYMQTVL
Nuclear receptor subfamily 1 group I member 3 (Homo sapiens), sequence (Q14994 whole entry, looked up): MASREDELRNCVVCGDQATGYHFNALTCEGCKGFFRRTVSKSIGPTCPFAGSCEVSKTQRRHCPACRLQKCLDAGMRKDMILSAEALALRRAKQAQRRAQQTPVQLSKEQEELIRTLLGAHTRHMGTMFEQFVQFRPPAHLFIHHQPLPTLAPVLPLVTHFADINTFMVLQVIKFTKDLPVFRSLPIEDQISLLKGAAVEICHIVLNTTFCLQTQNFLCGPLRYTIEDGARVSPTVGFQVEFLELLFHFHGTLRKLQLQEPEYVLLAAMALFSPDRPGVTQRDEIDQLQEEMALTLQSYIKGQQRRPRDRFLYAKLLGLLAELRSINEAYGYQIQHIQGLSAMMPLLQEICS

Compound | Potency [1] | Potency [2] | Potency [3] | Potency [4] | Potency [5] | Potency [6] | Potency [7] | outcome [8] | Potency [9] | Potency [10] | outcome [11] | outcome [12] | Potency [13] | Potency [14] | Potency [15] | Potency [16] | outcome [17] | outcome [18] | activity change, positive = activation [19] | max response [20]
CCCCCCCC(=O)OC | inactive | inactive | inactive | inactive | inactive | inactive | inactive | inactive | inactive | inactive | inactive | inactive | inactive | inactive | inactive | inactive | – | – | – | –
CCCCCC1=CCCC1=O | inactive | inactive | inactive | inactive | inactive | inactive | inactive | inactive | inactive | inactive | inactive | inactive | inactive | inactive | inactive | inactive | inactive | inactive | – | –
OCC(CO)(CBr)CBr | inactive | inactive | inactive | inactive | inactive | inactive | inactive | inactive | inactive | inactive | inactive | inactive | inactive | inactive | inactive | inactive | inactive | inactive | 2.42% (inactive) and 0.192% (inactive) | -5.13% (inactive) and 3.96% (inactive)
C=CCNC(N)=S | inactive | inactive | inactive | inactive | inactive | inactive | inactive | inactive | inactive | inactive | inactive | inactive | inactive | inactive | inactive | inactive | inactive | inactive | – | –
Cc1occc(=O)c1O | inactive | inactive and 50.9 µM (active) | inactive | inactive | inactive | inactive | inactive | inactive | inactive | inactive | inactive | inactive | inactive | inactive | inactive | inactive | inactive | inactive | – | -7.52% (inactive) and -0.505% (inactive)
O=C(CC(C(=O)OC1CCCCC1)S(=O)(=O)O)OC1CCCCC1 (centres undefined) | inactive | inactive | inactive | inactive | inactive | inactive | inactive | inactive | inactive | inactive | inactive | inactive | inactive | inactive | inactive | inactive | – | inactive | 3.03% (inactive) and -2.61% (inactive) | –

— PubChem BioAssay (Tox21)
